LMP1 NFkB inh = reduces LMP1-driven NF-kappaB luciferase signal; LMP1-induced NF-kappaB luciferase reporter cells, luminescence; inhibition, % at 12.5 µM; actives 0.69% (n = 350,000); in the data active = inhibition above about 41%; inconclusive = no clear call, values can overlap the other calls
CF NFkB inh = blocks PAF-induced NF-kB reporter in cystic fibrosis cells. KKLEB NF-kB-GFP reporter, GFP fluorescence overnight. inhibition, % at 5 µM. actives 0.86% (n = 360,000);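 active = at least 50% inhibition at 5 µM, scaled per plate between neutral and stimulator controls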;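 note: PAF is a Pseudomonas aeruginosa culture filtrate used as stimulus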
KKLEB cytotox = CF airway cell cytotoxicity counter-screen; actives 0.36% (n = 360,000); KKLEB CF airway cells viability, ATPlite luminescence, overnight; active compounds read low; cells stimulated with P. aeruginosa culture filtrate; activity change (cytotoxicity), % at 5 µM;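 active = corrected activity change at or below -50% at 5 µM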
Peg3 prom inh-1 = Peg3 promoter activity inhibition | HeLa PEG-Prom luciferase reporter, luminescence, overnight | inhibition, % at 20 µM | actives 1.7% (n = 360,000) | AID 588405;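 active = inhibition of at least 50% at 20 µM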
MITF TRPM1 inh = MITF TRPM1 promoter inhibition in SK-MEL-5 cells. actives 0.83% (n = 330,000). SK-MEL-5 TRPM1 promoter luciferase, 24 h. inhibition, % at 12.5 µM;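 active = mean inhibition across replicates of 60% or more, whatever share of single replicates reaches that level; inconclusive = some that reach 60%, reason not given; inactive = mean inhibition across replicates below 60%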
HIF-2a inh = inhibitors of HIF-2a | 786-0 RCC cells HIF-2a reporter, luciferase luminescence, overnight | inhibition, % at 18.8 µM | actives 0.72% (n = 360,000) | AID 624352;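 active = inhibition of the luminescence signal of 40% or more relative to plate controls, in a single-dose primary screen at 18.75 µM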
Peg3 prom inh-2 = Peg3 promoter inhibition confirmation. shares compounds with Peg3 prom inh-1. inhibition, % at 20 µM. actives 84% (n = 1,300). HeLa PEG-Prom luciferase reporter, luminescence, overnight;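 active = at 20 µM dose, 40% or more inhibition averaged across four replicates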
CF NFkB conf = CF NF-kB inhibition confirmation, single concentration; actives 64% (n = 1,300); inhibition, % at 5 µM; KKLEB CF airway cells, PAF-induced NF-kB-GFP fluorescence, overnight; shares compounds with CF NFkB inh; AID 602472; in the data active = inhibition above about 40%;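 note: stimulus PAF is a Pseudomonas aeruginosa filtrate and not platelet activating factor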
Mdm2-MdmX confirm = confirmation of inhibitors of human Mdm2/MdmX interaction, set 2. inhibition, % at 8 µM. SaOS-2 split-luciferase Mdm2/MdmX complementation, luminescence. actives 99% (n = 740). AID 504601. shares compounds with HIF-2a inh;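 active = mean inhibition of the luminescence signal across two replicates at or above 26 percent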
Target sequence (O15151 whole entry, looked up): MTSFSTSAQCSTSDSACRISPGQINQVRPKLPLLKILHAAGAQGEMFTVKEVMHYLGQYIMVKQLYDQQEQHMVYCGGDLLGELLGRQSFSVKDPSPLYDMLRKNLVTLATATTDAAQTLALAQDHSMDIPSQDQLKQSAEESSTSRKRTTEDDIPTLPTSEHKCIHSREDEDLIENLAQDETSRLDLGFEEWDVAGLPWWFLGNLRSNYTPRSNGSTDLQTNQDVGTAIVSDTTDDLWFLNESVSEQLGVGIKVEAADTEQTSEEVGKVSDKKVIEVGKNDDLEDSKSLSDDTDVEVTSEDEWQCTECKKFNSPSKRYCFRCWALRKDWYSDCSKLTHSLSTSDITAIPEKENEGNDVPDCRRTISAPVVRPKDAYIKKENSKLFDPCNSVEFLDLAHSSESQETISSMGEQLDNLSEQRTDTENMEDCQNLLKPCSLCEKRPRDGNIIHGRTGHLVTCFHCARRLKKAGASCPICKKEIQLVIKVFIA
Target sequence (Q00987 whole entry, looked up): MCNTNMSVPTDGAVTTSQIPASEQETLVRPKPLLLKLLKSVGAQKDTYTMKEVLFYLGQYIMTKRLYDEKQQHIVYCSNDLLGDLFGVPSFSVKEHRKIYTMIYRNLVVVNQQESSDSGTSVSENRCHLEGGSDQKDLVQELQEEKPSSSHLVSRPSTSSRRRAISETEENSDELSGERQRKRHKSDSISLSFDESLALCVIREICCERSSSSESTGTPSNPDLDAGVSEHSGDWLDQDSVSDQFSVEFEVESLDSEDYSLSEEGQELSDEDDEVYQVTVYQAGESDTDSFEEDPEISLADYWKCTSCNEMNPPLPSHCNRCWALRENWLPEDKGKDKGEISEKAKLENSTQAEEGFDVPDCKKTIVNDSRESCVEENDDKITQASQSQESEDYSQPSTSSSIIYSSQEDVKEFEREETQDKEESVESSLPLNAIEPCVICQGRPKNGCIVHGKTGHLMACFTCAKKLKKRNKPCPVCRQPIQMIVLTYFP
HIF-2a conf = confirmation of HIF-2a inhibitors. 786-0 RCC cells, HIF-2a luciferase reporter luminescence, overnight. actives 56% (n = 1,800). shares compounds with HIF-2a inh. AID 651580. inhibition, % at 18.8 µM;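 active = mean inhibition across four replicates of at least 40 percent at the single tested concentration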
HIF-1a cs = counter-screen for HIF-2a inhibitors: HIF-1a inhibition in MiaPaCa-2 cells; inhibition, % at 18.8 µM; shares compounds with HIF-2a inh; actives 72% (n = 1,800); MiaPaCa-2 HIF-1a luciferase reporter, desferoxamine, overnight; AID 651589;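 active = mean inhibition of the reporter signal across four replicates at the single tested dose of 50% or more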
Of the large screens only hits and unclear results are named; the others gave an inactive call (follow-up assays come after a bar, where shown). Rows were chosen to be rich in hits. Some 3% of all compounds tested hit in one or more screens of this group.

CCCC(=O)NC(c1ccc(C)cc1)c1ccc2cccnc2c1O (configuration not stated)	LMP1 NFkB inh 62.5, Peg3 prom inh-1 63.0 (no result: MITF TRPM1 inh) | Peg3 prom inh-2 66.8 | Mdm2-MdmX confirm 89.2
COC(=O)C1C=CC(OC2OC(COC(C)=O)C(OC(C)=O)C(OC(C)=O)C2OC(C)=O)n2c(=O)n(-c3ccccc3)c(=O)n21 (configuration not stated)	CF NFkB inh 80, Peg3 prom inh-1 107, MITF TRPM1 inh 95, HIF-2a inh 85 | Peg3 prom inh-2 101 | CF NFkB conf 64 | HIF-2a conf 93 | HIF-1a cs 106
COCCNC(=O)C1(C)CCCN(C(=O)c2ccc(C(=O)OC)cc2)C1 (configuration not stated)	none (no result: LMP1 NFkB inh, MITF TRPM1 inh)
COc1ccc(/C=C/c2nc3ccccc3n2C)cc1	LMP1 NFkB inh 54, KKLEB cytotox -53, Peg3 prom inh-1 68, HIF-2a inh 49 | Peg3 prom inh-2 78 | HIF-2a conf 89 | HIF-1a cs 91
COc1cc(C)cc(C(=O)C=Cc2ccccc2)c1O	none
COc1cc2[nH]c3c(N4CCN(c5ccc(Cl)cc5)CC4)ncnc3c2cc1OC	none
Cc1csc(NC(=O)c2cn3ccccc3n2)n1	LMP1 NFkB inh 67.6, Peg3 prom inh-1 69.2, HIF-2a inh 53.1 | Peg3 prom inh-2 65.2 | HIF-2a conf 77.4 | HIF-1a cs 50.8
S=C(Nc1ccccc1)Nc1ccc(OCc2ccc(Cl)cc2Cl)cc1	LMP1 NFkB inh 77.0, Peg3 prom inh-1 78.7, MITF TRPM1 inh 82.4, HIF-2a inh 92.8 | Peg3 prom inh-2 73.5 | HIF-2a conf 97.9 | HIF-1a cs 99.7
Cc1ccc(S(=O)(=O)Nc2cccc3cccnc23)c([N+](=O)[O-])c1	CF NFkB inh 68, Peg3 prom inh-1 103, MITF TRPM1 inh 88, HIF-2a inh 57 | Peg3 prom inh-2 95 | CF NFkB conf 108 | Mdm2-MdmX confirm 101 | HIF-2a conf 75 | HIF-1a cs inactive
O=C(/C=C/[C@H]1O[C@@H](n2ccc(=O)[nH]c2=O)[C@H](O)[C@@H]1O)NCc1cccc2ccccc12	none (no result: LMP1 NFkB inh, MITF TRPM1 inh)
O=[N+]([O-])c1cc(/C=N/NC(=S)Nc2ccccc2Cl)ccc1Cl	Peg3 prom inh-1 96, MITF TRPM1 inh inconclusive, HIF-2a inh 70 | Peg3 prom inh-2 inactive | HIF-2a conf inactive | HIF-1a cs 104
CCCC(=O)N1CCC1(C)C(=O)Nc1ccc2c(c1)OCCO2 (configuration not stated)	none (no result: LMP1 NFkB inh, MITF TRPM1 inh)
Cn1nc(C(C)(C)C)cc1C(=O)N1CCCCC1c1cc(C(=O)Nc2ccc3c(c2)OCO3)no1 (configuration not stated)	none (no result: LMP1 NFkB inh, MITF TRPM1 inh)
Nc1ccc2c(c1)OC1(CCCC1)O2	LMP1 NFkB inh 59.1, Peg3 prom inh-1 77.3, MITF TRPM1 inh 61.9, HIF-2a inh 51.8 | Peg3 prom inh-2 55.6 | Mdm2-MdmX confirm 31.3 | HIF-2a conf inactive | HIF-1a cs 78.7
COC(=O)[C@]12CCCCC=C1N(Cc1cccc3ccccc13)C(=O)[C@H](CC(=O)NCCCN1CCCC1=O)C2	none (no result: LMP1 NFkB inh, CF NFkB inh, KKLEB cytotox, Peg3 prom inh-1, MITF TRPM1 inh)
CCOC(=O)c1c(NC(C)=O)sc2c(OCC(O)CNC(C)(C)C)c(Br)ccc12 (configuration not stated)	Peg3 prom inh-1 108, MITF TRPM1 inh 72 | Peg3 prom inh-2 99 | Mdm2-MdmX confirm 103
CN(C)CCCN(C(=O)c1ccc(S(=O)(=O)N2CCc3ccccc3C2)cc1)c1nc2ccc(F)cc2s1	Peg3 prom inh-1 104, MITF TRPM1 inh 73, HIF-2a inh 73 | Peg3 prom inh-2 92 | HIF-2a conf inactive | HIF-1a cs 103
Cc1ccc2nc(NC(=O)c3ccccn3)sc2c1	LMP1 NFkB inh 82, KKLEB cytotox -67, Peg3 prom inh-1 106, MITF TRPM1 inh 94, HIF-2a inh 80 | Peg3 prom inh-2 96 | Mdm2-MdmX confirm 102 | HIF-2a conf 89 | HIF-1a cs 80
C/C(=N\OCc1cccc(C(=O)O)c1)c1ccc(Cl)cc1	Peg3 prom inh-1 55, HIF-2a inh 73 (no result: LMP1 NFkB inh, MITF TRPM1 inh) | Peg3 prom inh-2 inactive | HIF-2a conf 79 | HIF-1a cs inactive
CCSc1nc2ccccc2n1C(=O)/C=C\c1ccc(OC)c(OC)c1	LMP1 NFkB inh 68, CF NFkB inh 82, Peg3 prom inh-1 106, MITF TRPM1 inh 69, HIF-2a inh 86 | Peg3 prom inh-2 94 | Mdm2-MdmX confirm 102 | HIF-2a conf inactive | HIF-1a cs 103
Cc1nc(N2CCOCC2)c2cc(-c3ccccc3)sc2n1	none
O=C(Nc1cccc(C(F)(F)F)c1)Nc1ccc2nc([C@@H]3O[C@H](CO)[C@@H](O)[C@H](O)[C@H]3O)[nH]c2c1	none (no result: LMP1 NFkB inh, MITF TRPM1 inh)
O=[N+]([O-])c1nn(-c2ccc3c(c2)OCCO3)n(O)c1=Nc1ccc(Cl)cc1	LMP1 NFkB inh 58, Peg3 prom inh-1 72, MITF TRPM1 inh 64, HIF-2a inh 61 | Peg3 prom inh-2 74 | HIF-2a conf 77 | HIF-1a cs 100
NC(Cc1ccc(C(F)(F)F)cc1)c1csc(Nc2ccc(C(=O)NCCCO)cn2)n1 (configuration not stated)	none (no result: LMP1 NFkB inh, MITF TRPM1 inh)
CC(C)(C)c1cc[n+](/C(C(=S)Nc2ccccc2F)=C(/[O-])c2ccc3c(c2)OCCO3)cc1	none
CC(=O)NC(c1ccc(Cl)cc1Cl)c1ccc2cccnc2c1O (configuration not stated)	LMP1 NFkB inh 68.6, Peg3 prom inh-1 56.2 | Peg3 prom inh-2 59.0 | Mdm2-MdmX confirm 86.0
COc1ccc(OCC(O)CNC(C)c2ccccc2)cc1 (configuration not stated)	none
CC(=O)Nc1cccc(-c2ccnc3c2CC(C)(C(=O)NCCC(F)(F)F)O3)c1 (configuration not stated)	none (no result: LMP1 NFkB inh, MITF TRPM1 inh)
OCCN(CCO)CC(O)COc1ccc(Br)cc1 (configuration not stated)	none
CNC(=O)c1c(NC(=O)c2ccc(S(=O)(=O)N3CCCCC3)cc2)sc2c1CCN(C(C)C)C2	none
Cc1nn(C(C)(C)C)c(C)c1/C=N/OC(=O)Nc1ccc(Cl)c(Cl)c1	LMP1 NFkB inh 47, Peg3 prom inh-1 106, HIF-2a inh 94 | Peg3 prom inh-2 97 | HIF-2a conf 98 | HIF-1a cs 100

Source: PubChem
